Results as given in PubChem BioAssay (Tox21).
Inconclusive results are not listed. Entries that show only a call come without a potency. Active and inactive are the calls of the source. Unless noted, the call rests on the fitted dose curve; in most records, active means well fitted curve in the direction sought with a large enough effect in the repeat runs; inconclusive means weak or mixed curves; inactive means no such curve, though single readings can be large; an effect the other way counts as inactive or inconclusive.

What was measured:
[1] = qHTS RealTime-Glo MT Cell Viability Assay in HEK293 cells - 0 hour (AID 1224880); further: top concentration of the series differs between compounds; nearly all actives have a fitted effect of over 45% in size
How it was run: (§1)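 Viable HEK293 cells reduce a cell-permeant prosubstrate; the product diffuses out and is consumed by NanoLuc in the medium to give light. Compounds went in after a 5 h incubation and plates were read over the treatment course.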

[2] = A CellTox Green Cytotoxicity Assay to monitor cytotoxicity in HEK293 cells - 32 hour (AID 1224881); further: nearly all actives have a fitted effect of over 40% in size; further: potency means the concentration at half of the fitted maximal effect
How it was run: (§2)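 Fluorescence intensity, read at 0, 8, 16, 24, 32 and 40 h of compound treatment, reflected dye binding to DNA of dead HEK293 cells; compounds (23 nL, DMSO) were added 5 h after plating cells with reagent.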

[3] = A CellTox Green Cytotoxicity Assay to monitor cytotoxicity in HepG2 cells - 0 hour (AID 1224882); further: nearly all actives have a fitted effect of over 35% in size
How it was run: (§3)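 Using 1536-well format, dye-containing HepG2 suspension was seeded, allowed 5 h at 37 C/5% CO2, dosed by pintool with compounds, positive and negative controls, and imaged for fluorescence across 40 h.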

[4] = A CellTox Green Cytotoxicity Assay to monitor cytotoxicity in HepG2 cells - 32 hour (AID 1224883); further: nearly all actives have a fitted effect of over 50% in size
How it was run: as §3

[5] = qHTS RealTime-Glo MT Cell Viability Assay in HepG2 cells - 16 hour (AID 1224885); further: nearly all actives have a fitted effect of over 50% in size
How it was run: (§4)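 HepG2 suspension premixed with RealTime-Glo reagents is plated at 600 cells per well and left 5 h at 37 C/5% CO2. Compounds in DMSO then go in, and bioluminescence reflecting viable cell number is recorded over 40 h.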

[6] = qHTS RealTime-Glo MT Cell Viability Assay in HEK293 cells - 24 hour (AID 1224886); further: nearly all actives have a fitted effect of over 50% in size; further: potency means the concentration at half of the fitted maximal effect
How it was run: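 Reads taken at 0, 8, 16, 24, 32 and 40 h from the same wells. HEK293 cells (600/well) carried RealTime-Glo reagents from seeding, with compound added after a 5 h settle at 37 C.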

[7] = qHTS RealTime-Glo MT Cell Viability Assay in HEK293 cells - 8 hour (AID 1224887); further: top concentration of the series differs between compounds; nearly all actives have a fitted effect of over 50% in size
How it was run: as §1

[8] = A CellTox Green Cytotoxicity Assay to monitor cytotoxicity in HEK293 cells - 16 hour (AID 1224888); further: nearly all actives have a fitted effect of over 35% in size
How it was run: as §2

[9] = qHTS RealTime-Glo MT Cell Viability Assay in HepG2 cells - 0 hour (AID 1224889); further: nearly all actives have a fitted effect of over 50% in size; further: potency means the concentration at half of the fitted maximal effect
How it was run: as §4

[10] = A CellTox Green Cytotoxicity Assay to monitor cytotoxicity in HepG2 cells - 8 hour (AID 1224890); further: nearly all actives have a fitted effect of over 45% in size
How it was run: as §3

[11] = qHTS assay to identify small molecule antagonists of the estrogen receptor alpha (ER-alpha) signaling pathway using the BG1 cell line in the presence of 0.1 nM 17-beta-estradiol - cell viability counter screen (AID 1259241); further: nearly all actives have a fitted effect of over 40% in size
How it was run: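 Following 5 days in phenol red-free medium with charcoal-stripped serum, VM7Luc4E2 cells received test compounds alongside 0.1 nM 17beta-estradiol (final) at 37C for 22 hr. Live cells were then quantified via protease-substrate fluorescence.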

[12] = qHTS assay to identify small molecule antagonists of the androgen receptor (AR) signaling pathway using the MDA cell line in the presence of 0.5 nM R1881 - cell viability counter screen (AID 1259242); further: nearly all actives have a fitted effect of over 45% in size
How it was run: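 Viability of MDA-kb2 cells was multiplexed with the luciferase AR readout; after 16 hr with compounds and R1881 at 0.5 nM final, CellTiter-Fluor fluorescence was recorded.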

[13] = qHTS assay to identify small molecule HDAC inhibitors (AID 1259364);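 further: wild-type HCT-116 cells with endogenous class I/II HDAC activity; top concentration of the series differs between compounds; nearly all actives have a fitted effect of over 45% in size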
How it was run: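 Read-out: luminescence of HDAC-Glo I/II reagent, 30 min RT, reflecting class I/II deacetylase activity in whole HCT-116 cells pre-exposed 2 h to DMSO-dissolved compounds.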

[14] = qHTS assay to identify small molecule HDAC inhibitors - cell viability counter screen (AID 1259365)
How it was run: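 HCT-116 wild-type, overnight attachment; 2hr drug exposure, 37C; CellTiter-Glo luminescent ATP readout after 30min RT.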

[15] = qHTS assay to identify small molecule agonists of the sonic hedgehog signaling (Shh) pathway - cell viability counter screen (AID 1259366); further: nearly all actives have a fitted effect of over 50% in size
How it was run: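 Compounds in DMSO were pin-transferred onto 3T3 Gli1-Luc cells that had settled 4hr; plates then stood 24hr at 37C and 5% CO2. One hour before the end, CellTiter-Fluor was added and fluorescence recorded.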

[16] = qHTS assay to identify small molecule antagonists of the sonic hedgehog signaling (Shh) pathway - cell viability counter screen (AID 1259367); further: nearly all actives have a fitted effect of over 55% in size
How it was run: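 NIH/3T3-derived Gli1-Luc reporter cells (2,000 per well) rested 4 hr at 37 C, then received DMSO compounds plus conditioned medium. After 23 hr of treatment, CellTiter-Fluor was added for 1 hr at 37C and fluorescence read.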

[17] = A CellTox Green Cytotoxicity Assay to monitor cytotoxicity in HEK293 cells - 8 hour (AID 1224884); further: nearly all actives have a fitted effect of over 35% in size
How it was run: as §2

[18] = qHTS assay to identify small molecule phospholipidosis (PLD) inducers (AID 1259344; active means well fitted curve in the direction sought with a large enough effect; an effect the other way counts as inactive or inconclusive)
How it was run: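 HepG2 cells on collagen I, attached 4 h at 37 C, were co-treated with compound and LipidTOX Red dye for 24 h at 37 C, then fixed with paraformaldehyde plus Hoechst 33342 and imaged by high-content microscopy for phospholipid accumulation.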

[19] = target: Androgen receptor (Homo sapiens) (UniProt P10275); assay: qHTS assay to identify small molecule antagonists of the androgen receptor (AR) signaling pathway using the MDA cell line in the presence of 0.5 nM R1881 (AID 1259243); further: nearly all actives have a fitted effect of over 50% in size; further: potency means the concentration at half of the fitted maximal effect
How it was run: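 Reporter cells cultured without CO2 receive test chemicals, then 0.5 nM R1881 final; after 16 hr at 37C, ONE-Glo is added and light output recorded.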

[20] = target: Estrogen receptor (Homo sapiens) (UniProt P03372); assay: qHTS assay to identify small molecule antagonists of the estrogen receptor alpha (ER-alpha) signaling pathway using the BG1 cell line in the presence of 0.1 nM 17-beta-estradiol (AID 1259244); further: nearly all actives have a fitted effect of over 50% in size
How it was run: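 Estradiol at 0.1 nM (final) stimulates the endogenous ER-alpha of VM7Luc4E2 cells carrying an ERE-driven luciferase; compounds are co-incubated 22 h at 37C and luciferase output quantified by luminescence.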

Chain of Androgen receptor (Homo sapiens) (P10275 whole entry, looked up): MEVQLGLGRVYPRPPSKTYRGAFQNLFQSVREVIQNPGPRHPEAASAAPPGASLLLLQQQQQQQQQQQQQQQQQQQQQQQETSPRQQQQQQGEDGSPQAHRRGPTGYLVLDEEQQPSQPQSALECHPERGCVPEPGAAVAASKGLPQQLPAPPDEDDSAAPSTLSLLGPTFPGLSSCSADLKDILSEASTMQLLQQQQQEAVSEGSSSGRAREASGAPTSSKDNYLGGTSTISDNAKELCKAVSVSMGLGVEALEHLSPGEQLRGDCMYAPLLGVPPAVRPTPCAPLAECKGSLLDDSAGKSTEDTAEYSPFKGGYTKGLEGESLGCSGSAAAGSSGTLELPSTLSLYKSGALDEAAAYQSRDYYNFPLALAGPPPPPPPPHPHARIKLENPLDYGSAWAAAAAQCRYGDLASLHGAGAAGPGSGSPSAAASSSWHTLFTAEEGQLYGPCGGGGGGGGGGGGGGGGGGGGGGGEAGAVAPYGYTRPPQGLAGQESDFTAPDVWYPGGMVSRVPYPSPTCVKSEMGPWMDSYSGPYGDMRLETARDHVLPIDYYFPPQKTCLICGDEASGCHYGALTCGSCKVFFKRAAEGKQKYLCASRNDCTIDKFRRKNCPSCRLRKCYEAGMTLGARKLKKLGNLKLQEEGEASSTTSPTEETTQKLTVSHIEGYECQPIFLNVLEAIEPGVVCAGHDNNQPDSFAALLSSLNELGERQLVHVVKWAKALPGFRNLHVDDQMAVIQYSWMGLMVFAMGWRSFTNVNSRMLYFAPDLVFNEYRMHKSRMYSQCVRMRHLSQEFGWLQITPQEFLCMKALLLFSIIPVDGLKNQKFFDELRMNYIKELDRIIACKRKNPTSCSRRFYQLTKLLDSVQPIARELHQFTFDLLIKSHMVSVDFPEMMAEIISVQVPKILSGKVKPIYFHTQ
Chain of Estrogen receptor (Homo sapiens) (P03372 whole entry, looked up): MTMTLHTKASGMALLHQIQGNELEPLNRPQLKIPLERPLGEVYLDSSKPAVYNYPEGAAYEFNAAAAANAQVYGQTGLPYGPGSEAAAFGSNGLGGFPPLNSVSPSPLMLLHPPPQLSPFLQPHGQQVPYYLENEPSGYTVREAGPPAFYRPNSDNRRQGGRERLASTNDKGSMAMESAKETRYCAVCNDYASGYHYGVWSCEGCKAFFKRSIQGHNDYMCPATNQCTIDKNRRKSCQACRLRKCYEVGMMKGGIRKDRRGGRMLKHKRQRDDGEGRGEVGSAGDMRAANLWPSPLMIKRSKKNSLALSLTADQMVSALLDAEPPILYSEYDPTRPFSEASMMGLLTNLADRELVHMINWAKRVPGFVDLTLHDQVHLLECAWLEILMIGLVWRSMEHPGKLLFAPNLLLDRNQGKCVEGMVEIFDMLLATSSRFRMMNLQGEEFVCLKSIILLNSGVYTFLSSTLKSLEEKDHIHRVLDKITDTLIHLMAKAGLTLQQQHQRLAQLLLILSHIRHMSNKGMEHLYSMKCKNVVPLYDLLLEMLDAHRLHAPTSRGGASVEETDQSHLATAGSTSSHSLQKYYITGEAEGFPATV

Structure (SMILES) | Potency [1] | Potency [2] | Potency [3] | Potency [4] | Potency [5] | Potency [6] | Potency [7] | Potency [8] | Potency [9] | Potency [10] | Potency [11] | Potency [12] | Potency [13] | Potency [14] | Potency [15] | Potency [16] | Potency [17] | outcome [18] | Potency [19] | Potency [20]
C[C@@H]1C[C@H]2[C@@H]3CCC4=CC(=O)C=C[C@]4(C)[C@@]3(F)[C@@H](O)C[C@]2(C)[C@@]1(O)C(=O)CO | inactive | inactive | inactive | inactive | inactive | inactive | inactive | inactive | 22.2 µM (active) | inactive | inactive | inactive | inactive | inactive | inactive | inactive | – | – | – | –
NC(=O)Nc1ccc(Cl)c(Cl)c1 | inactive | inactive | inactive | inactive | inactive | inactive | inactive | inactive | inactive | inactive | inactive | inactive | inactive | inactive | inactive | inactive | – | – | – | –
Cc1ccc(/C=N/n2c(-c3ccccc3)csc2=S)cc1 | inactive | inactive | inactive | inactive | – | – | inactive | – | inactive | inactive | inactive | inactive | inactive | inactive | inactive | inactive | inactive | inactive | – | –
C[N+](C)(C)CCOC(N)=O | inactive | inactive | inactive | inactive | inactive | inactive | inactive | – | inactive | – | inactive | inactive | inactive | inactive | inactive | inactive | – | inactive | inactive | –
CC(Cl)C(Cl)Cl (stereo not drawn) | inactive | 48.2 µM (active) | inactive | inactive | inactive | – | inactive | – | inactive | – | inactive | inactive | inactive | inactive | inactive | inactive | – | – | – | inactive
Fc1ccccc1[C@@H](F)COC1CCC(Nc2ncnc3[nH]ncc23)CC1 (stereo partly drawn) | inactive | inactive | inactive | inactive | – | 21.9 µM (active) | – | inactive | – | – | – | – | inactive | inactive | inactive | – | – | – | 15.4 µM (active) | –
Nc1ccc(S(=O)(=O)O)cc1 | inactive | inactive | inactive | inactive | – | inactive | inactive | inactive | inactive | inactive | inactive | inactive | inactive | inactive | inactive | inactive | inactive | – | – | –
